# Screening data deposited in PubChem BioAssay by several laboratories.
# FXIIa inh mix = human factor XIIa inhibitors, primary screen, biochemical, pooled compound mixtures, fluorogenic substrate; inhibition, % at 5 µM; purified FXIIa; AID 684, 2007; Coagulation factor XII (Homo sapiens), P00748; 0.2% of 62,000 active;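 further: 0% = enzyme without compound and 100% = no enzyme blank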
# Target sequence (P00748 20-372 limits assumed): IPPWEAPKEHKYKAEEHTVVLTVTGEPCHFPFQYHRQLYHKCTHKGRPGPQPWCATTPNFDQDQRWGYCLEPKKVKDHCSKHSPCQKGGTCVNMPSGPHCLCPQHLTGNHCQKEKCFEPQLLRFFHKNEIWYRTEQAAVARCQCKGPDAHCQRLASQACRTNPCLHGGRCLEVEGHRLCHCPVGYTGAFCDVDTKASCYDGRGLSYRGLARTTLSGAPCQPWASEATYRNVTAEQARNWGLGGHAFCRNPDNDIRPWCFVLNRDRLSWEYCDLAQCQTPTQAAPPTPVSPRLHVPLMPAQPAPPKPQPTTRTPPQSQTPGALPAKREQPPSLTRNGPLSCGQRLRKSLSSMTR
# Target sequence (P00748 373-615 limits assumed): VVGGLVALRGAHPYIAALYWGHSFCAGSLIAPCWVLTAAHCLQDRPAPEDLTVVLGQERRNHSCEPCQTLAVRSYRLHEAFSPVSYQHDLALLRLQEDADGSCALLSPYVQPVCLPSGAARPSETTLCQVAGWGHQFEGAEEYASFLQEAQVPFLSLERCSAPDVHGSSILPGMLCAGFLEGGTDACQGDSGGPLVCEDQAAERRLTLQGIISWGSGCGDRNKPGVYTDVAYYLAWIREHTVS
# FXIa mix inh = FXIa protease inhibitors in compound pools, primary screen, biochemical, 10-compound mixtures. inhibition, % at 5 µM. Coagulation factor XI (Homo sapiens), P03951. purified FXIa, fluorogenic substrate, pooled mixtures. 0.19% of 62,000 active;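 further: each value is inhibition by a whole ten-compound pool holding the compound; 0% = enzyme with no mixture and 100% = wells lacking enzyme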
# TNAP act mid DEA = human TNAP enzyme activators, primary screen, biochemical, luminescent, intermediate phosphate acceptor level. Alkaline phosphatase, tissue-nonspecific isozyme (Homo sapiens), P05186. AID 813, 2007. 64,000 tested, under 10 active. purified TNAP, CDP-star luminescence, 100 mM DEA, 30 min; hits give high values; scale: 0 levamisole-inhibited, 1 vehicle-only enzyme. activation factor at 20 µM;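 active means activation factor of at least 2 at 20 µM, relative to controls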
# Candida biofilm = clotrimazole potentiators killing Candida biofilms, primary screen, with clotrimazole, Alamar Blue. C. albicans biofilm + clotrimazole. inhibition, % at 6 µM. 0.14% of 85,000 active;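 active means inhibition above 20%; inactive means inhibition below 20%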;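 further: preformed 24 hr biofilms exposed to compound for 48 hr; 0% = biofilm without compound and 100% = blank killed by clotrimazole plus chlorhexidine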
# D1 mod = D1 CRE-luciferase signal change, two-sided – cell-based, HEK293 D1, dopamine EC30, D1 allosteric modulator project, primary screen; D(1A) dopamine receptor (Homo sapiens), P21728; dopamine EC30 potentiation; actives deviate in either direction; B-score at 10 µM; 5.9% of 58,000 active; AID 641, 2007;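 active means luminescence count or its row- and column-corrected plate score outside the 99.7% band of the plate's sample wells, on either side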
# HePTP inhibitor = inhibitors of human HePTP phosphatase, primary screen, biochemical, absorbance, leukemia target; Tyrosine-protein phosphatase non-receptor type 7 (Homo sapiens), P35236; inhibition, % at 20 µM; recombinant HePTP phosphatase activity, OD absorbance; 0.64% of 110,000 active; in the data active means inhibition above about 50%;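 further: plate controls were vehicle for no effect and reference inhibitor for full effect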
# D1 mod confirm = D1 receptor positive allosteric modulators, retest, confirmation, cell-based, HEK293 D1, CRE-luciferase, duplicate; shares compounds with D1 mod; dopamine EC30 potentiation; hits give high values; luminescence at 10 µM; 88% of 2,200 active;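 active means luminescence in either of two replicates above the same-plate mean plus 3 SD of the low-dose dopamine control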
# D1 no dopamine = D1 receptor agonism without dopamine, confirmation, mechanism study for D1 allosteric modulator project, cell-based, HEK293 D1, CRE-luciferase, secondary assay 1 | shares compounds with D1 mod | luminescence, no dopamine; hits give high values | luminescence at 10 µM | 0.8% of 1,900 active; in the data active means luminescence above about 3900
# Isoprot counter = counter-screen for D1 modulators: isoproterenol response in HEK293 cells; HEK293 D1 CRE-luciferase, isoproterenol EC30 counter-screen; hits give high values; AID 647; 63% of 2,200 active; luminescence at 10 µM; shares compounds with D1 mod;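 active means luminescence in either replicate above plate mean of wells with a partly effective reference agonist dose plus 3 SD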;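 further: isoproterenol raises cAMP through native beta-adrenoceptor Gs so signal bypasses D1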
# * = called active by the depositor; / = no result shown. Shown is part of a subset that was picked to be rich in hits. Unless noted, no stated cut-off is given here; in the data, active means inhibition above about 20% (passing the limit was not always enough); inactive means the rest.
SMILES,FXIIa inh mix,FXIa mix inh,TNAP act mid DEA,Candida biofilm,D1 mod,HePTP inhibitor,D1 mod confirm,D1 no dopamine,Isoprot counter
COc1ccccc1-c1nnc2sc(-c3cc4ccccc4o3)nn12,5.9,7.5,0.9,3.6,3.88*,-5.0,10596*,1704,4336*
Cc1cc(/C=c2\sc3nc4ccccc4n3c2=O)c(C)n1-c1cccc([N+](=O)[O-])c1,/,/,/,/,/,8.6,/,/,/
Cc1ccc(C(C)C)c(OCC(=O)Nc2ccccc2N2CCN(C)CC2)c1,2.6,3.5,0.8,8.2,/,5.7,/,/,/
Cc1cc(C(=O)O)c2ccccc2n1,/,/,/,1.3,/,/,/,/,/
CCCCNC(=O)CS(=O)Cc1nc(-c2cccc(C)c2)oc1C (stereo unspecified),5.8,1.4,1,4.2,0.0757,4.4,/,/,/
C=CCSc1nnc(-c2ccccc2)o1,/,/,/,/,/,9.9,/,/,/
CC(=O)Nc1cc2c(cc1C(=O)c1ccccc1)OCCO2,13.6,-25.5,0.9,6.0,6.34*,8.4,8592*,1552,3136*
CC1(C)CC(=O)C2=C(C1)NC(SCc1ccccc1)=C(C#N)C2c1ccc(Cl)cc1 (stereo unspecified),/,/,/,/,/,-22.0,/,/,/
COc1cc2c(cc1OC)-c1cc(NCc3ccccn3)nc(=O)n1CC2,-14.4,2.3,0.9,5.2,5.2*,7.0,10588*,1816,4284*
O=C(c1cccc2ccccc12)N1CCN(CC2CC=CCC2)CC1 (stereo unspecified),11.1,0.1,1,5.0,4.61*,-2.0,5828,1612,2432
O=S(=O)(Nc1nc2ccccc2nc1NCC1CCCO1)c1cccs1 (stereo unspecified),2.9,-4.0,0.9,7.1,8.63*,2.2,15576*,2020,3696*
COc1ccc(N2C(=O)/C(=C/c3ccc(-c4ccccc4[N+](=O)[O-])o3)C(=O)NC2=S)cc1,/,/,/,/,/,8.4,/,/,/
COc1ccc(Nc2cc(C)nc(N3CCOCC3)n2)cc1,-9.1,4.2,0.9,3.9,3.55*,10.4,8656*,1964,3728*
C[n+]1ccc(/C=C/c2cccc([N+](=O)[O-])c2)cc1,/,/,/,/,/,-12.7,/,/,/
COc1ccc(-c2noc(COc3ccc4ccccc4c3Br)n2)cc1OC,2.8,5.3,0.9,9.0,3.74*,13.4,8636*,1540,3180
CCOC(=O)c1ccc(N2NC(=O)/C(=C/c3cc(OC)c(OC)cc3Br)C2=O)cc1,/,/,/,/,/,5.1,/,/,/
CCOC(=O)C1CCCN(c2nc3ccccc3nc2C(C#N)C(=O)OCC)C1 (stereo unspecified),7.4,5.3,0.9,-3.0,2.95*,-6.9,8656*,1548,3028
O=C1C2C3C=CC(C3=C(c3ccccc3)c3ccccc3)C2C(=O)N1c1cc(C(F)(F)F)ccc1Cl (stereo unspecified),/,/,/,/,/,9.9,/,/,/
CC(=O)n1nc(-c2ccccc2)c(-c2nc3ccccc3[nH]2)c1C,/,/,/,/,/,4.8,/,/,/
CC(=NCc1ccco1)c1c(O)n(C2CCCCC2)c(=O)[nH]c1=O,2.5,8.0,0.9,8.4,11.4*,11.5,14172*,1048,3684*
Cc1sc(NC(=O)NC2CCCCC2)nc1-c1ccccc1,/,/,/,/,/,-4.3,/,/,/
CN(C)CCNC(=O)C(c1ccccc1)c1ccccc1,/,/,/,/,/,-9.5,/,/,/
CCOc1cc(C2CC(=O)NC(SCC)=C2C#N)ccc1O (stereo unspecified),14.4,-10.4,0.9,4.5,4.52*,3.8,6316*,1704,2924
CC(C)NC(=O)/C(=C\c1ccco1)NC(=O)c1ccccc1,/,/,/,/,/,4.3,/,/,/
C=CCSc1nnc2n(-c3ccccc3OC)c(=O)c3c4c(sc3n12)CCC4,-15.2,7.3,0.9,/,5.73*,0.7,11688*,1704,3008
Cc1ccc(OCC(=O)O/N=C(\N)c2ccc([N+](=O)[O-])cc2)cc1,/,/,/,/,/,-8.2,/,/,/
